# Inconclusive results are not listed. The source made the active and inactive calls. The call rests on the fitted dose curve; in most records, active means well fitted cell-killing curve with a large enough effect in the repeat runs; inconclusive means weak or mixed curves; inactive means flat fitted curve, though single readings scatter.
# Assay: qHTS assay to identify small molecule antagonists of the estrogen related receptor (ERR) signaling pathway - cell viability counter screen (AID 1224818)
# Conditions: ERR reporter cell line viability counter screen; series mostly up to 46.1 µM; viability change, negative = cytotoxic: at the top concentration
# Source text: National Center for Advancing Translational Sciences [NCATS]
# NIH Chemical Genomics Center [NCGC]
# U.S. Environmental Protection Agency [EPA]
# National Institutes of Environmental Health Sciences [NIEHS]
# National Toxicology Program [NTP]
# U.S. Food and Drug Administration [FDA]
# Estrogen related receptors (ERRs), the first orphan nuclear receptors discovered, play an important role in the control of cellular energy metabolism. ERRs are required for high-energy production in response to the environmental challenges. ERR-alpha was also identified as an adverse marker for breast cancer progression; ERR-alpha-positive tumors have a poor prognosis. To screen and to identify environmental compounds that perturb the ERR signaling pathways could provide valuable information for potential therapeutic or preventive measures in the treatment of metabolic disease. To differentiate true ERR antagonists or agonist from cytotoxic substances, the assay is multiplexed with cell viability assay.
# Tox21 Assay Protocol Summary:
# The ERR cells were dispensed at 2,000 cells/5 ul/well in 1536-well white plates using a Multidrop dispenser. After the assay plates were incubated at a 37 C/5% CO2 incubator for 6 hours, 23 nL of compounds dissolved in DMSO, positive and negative controls or DMSO only was transferred to the assay plate by a pin tool. The plates were incubated at 37 C for 17.5 hours. 1 ul/well of CellTiter-Fluor reagent was added into the assay plates using a Flying Reagent Dispenser. After 30 min incubation at 37 C/5% CO2, the fluorescence intensity in the plates was measured using a ViewLux plate reader.
# On the % scale 0 is the no-effect control and ±100 the full control effect; potency means the concentration at half of the fitted maximal effect.
SMILES,"viability change, negative = cytotoxic",Potency
CC1=NN=C(c2ccc(N)cc2)c2cc3c(cc2C1)OCO3,3.1% (inactive),–
C=CCN1CC[C@]23CCCCC2[C@H]1Cc1ccc(O)cc13 (stereo not given in full),4.46% (inactive),–
NCCc1c[nH]c2ccc(O)cc12,1.12% (inactive),–
C[N+]1(C)CCc2cc3c(cc2[C@H]1[C@@H]1OC(=O)c2c1ccc1c2OCO1)OCO3,9.53% (inactive),–
CC[C@@H]1C(=O)OC[C@@H]1Cc1cncn1C,–,inactive
O=c1ccc2[nH]cc(C3=CCNCC3)c2[nH]1,12.1% (inactive),–
COc1ccc(C(c2ccc(OC)cc2)C(Cl)(Cl)Cl)cc1,-8.88% [at 92.2 µM] (inactive),–
NCCCP(=O)(O)O,2.71% (inactive),–
C[C@H](N)CN1CCc2ccc(Br)cc21,-11.8% (inactive),–
NCC(O)c1cc(O)c(O)cc1F (stereo not given),15.5% (inactive),–
[Cl-].[Cl][Pt].[NH2-].[NH2-].c1ccncc1,9.16% (inactive),–
Ic1ccccc1CNC1C2CCN(CC2)C1C(c1ccccc1)c1ccccc1 (stereo not given),–,19.6 µM (active)
CN[C@@H]1C[C@@H](c2ccc(Cl)c(Cl)c2)c2ccccc21,-8.25% (inactive),–
CC(C)CC(NP(=O)(O)O[C@@H]1O[C@@H](C)[C@H](O)[C@@H](O)[C@H]1O)C(=O)NC(Cc1c[nH]c2ccccc12)C(=O)O (stereo not given in full),13.2% (inactive),–
CCCN(CCC)[C@H]1CCc2c(F)ccc(O)c2C1,-3.31% (inactive),–
CNc1ccc2oc(C[C@H]3O[C@@]4(CC[C@H]3C)O[C@H]([C@H](C)C(=O)c3ccc[nH]3)[C@H](C)C[C@H]4C)nc2c1C(=O)O,–,10.6 µM (active)
CO[C@H]1CC=C2CCN3CCC4=C(CC(=O)OC4)[C@]23C1,11.6% (inactive),–
Oc1ccc2c3c1O[C@H]1c4[nH]c5c(c4C[C@@]4(O)[C@@H](C2)N(CC2CC2)CC[C@]314)C[C@@]1(O)[C@H]2Cc3ccc(O)c4c3[C@@]1(CCN2CC1CC1)[C@H]5O4,8.46% (inactive),–
Nc1ccc(CCN2CCN(c3cccc(C(F)(F)F)c3)CC2)cc1,-11.1% (inactive),–
C[N+](C)(C)CCOC(=O)CBr,10.4% (inactive),–

SMILES,"viability change, negative = cytotoxic",Potency
NC(=NCCC[C@H](N)C(=O)O)N[N+](=O)[O-],2.9% (inactive),–
OCc1cnc[nH]1,5.93% (inactive),–
C[C@]12Cc3cn4c(nc3C=C1CCC1C2CC[C@@]2(C)[C@H]1CC[C@@]2(O)C#N)nc1ccccc14 (stereo not given in full),-20.5% (inactive),–
CC(=O)NBr,0.669% (inactive),–
O=C(Nc1ccccc1-c1ccc(Cl)cc1)c1cccnc1Cl,2.13% [at 92.2 µM] (inactive),–
Nc1ncnc2c1ncn2[C@@H]1O[C@H](COP(=O)(O)CP(=O)(O)OP(=O)(O)O)C(O)[C@H]1O (stereo not given in full),-3.77% (inactive),–
NC(=O)COc1c(F)cc(SCCNS(=O)(=O)c2ccccc2)cc1F,-1.11% (inactive),–
C[N+]1(C)CCC(OC(=O)C(c2ccccc2)c2ccccc2)CC1,13.6% (inactive),–
NC(CCCCCP(=O)(O)O)C(=O)O (stereo not given),13.8% (inactive),–
OC1CCCCC1N1CCC(c2ccccc2)CC1 (stereo not given),-6.42% (inactive),–
COc1ccc2[nH]cc(CCN)c2c1,-6% (inactive),–
CC(N)Cc1c[nH]c2ccc(OCc3cccs3)cc12 (stereo not given),-22.3% (inactive),–
C[N+]1(C)CCN(c2ccccc2)CC1,7.62% (inactive),–
NC(N)=Nc1ccc2[nH]c3c(c2c1)C[C@@]1(O)[C@H]2Cc4ccc(O)c5c4[C@@]1(CCN2CC1CC1)[C@H]3O5,3.63% (inactive),–
C=CCN1C[C@@H](C)N([C@H](c2ccc(C(=O)N(CC)CC)cc2)c2cccc(OC)c2)C[C@@H]1C,-9.09% (inactive),–
c1ccc(C2(c3ccccc3)CC2C2=NCCN2)cc1 (stereo not given),14.1% (inactive),–
CP(=O)(O)C1=CCNCC1,4.62% (inactive),–
O=C(N[C@H]1CN2CCC1CC2)c1ccc(Cl)cc1,-7.59% (inactive),–
COC(=O)N1CCN(C(=O)Cc2ccc(Cl)c(Cl)c2)C(CN2CCCC2)C1 (stereo not given),1.09% (inactive),–
C[N+]1(C)C2CCC1CC(OC(=O)C(CO)c1ccccc1)C2 (stereo not given),–,inactive

# Source: PubChem BioAssay (Tox21)
